Values joined by “and” are separate entries in the source; they are usually repeats but may differ in a detail not shown here. Identical values can stand only once. Results filed as inconclusive are left out. Active and inactive are the calls of the source. Unless noted, calls come from the whole dose curve.

Assay [1] is described as follows: qHTS for Inhibitors of ATXN expression: Validation of Cytotoxic Assay (AID 588349; active = well fitted curve in the direction sought with a large enough effect; an effect the other way counts as inactive or inconclusive; note: potency is the fitted concentration of half-maximal effect). In a few lines: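 HEK293 cells treated with titrated compound for 72 hr at 37 degrees C; viability read as intracellular ATP by CellTiter Glo luminescence.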
The target in assay [2] is DNA dC->dU-editing enzyme APOBEC-3G (Homo sapiens) (UniProt Q9HC16). As to the kind of experiment: qHTS for inhibitors of Vif-A3G interactions: Validation (AID 588379; active = well fitted curve in the direction sought with a large enough effect; an effect the other way counts as inactive or inconclusive; note: 0% is about no effect). The gist of the method:
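HeLa cells stably expressing Vif and A3G-eYFP, 700 cells/well, incubated overnight at 37 deg C, then exposed to compound overnight at 37 deg C. Inhibition of Vif-mediated degradation read as increased yellow fluorescence (Ex 488/Em 500-530) by laser-scanning cytometry.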
Background: qHTS replaces the single test concentration by a dilution series.

In assay [3] the target is Estrogen receptor (Homo sapiens) (UniProt P03372). As to the kind of experiment: qHTS assay for small molecule antagonists of estrogen receptor alpha signaling (AID 588513; active = well fitted curve in the direction sought with a large enough effect in the signal ratio, with a control signal flat, not every such curve was filed as active; the % refers to the signal ratio; note: % is set by controls: 0 for no effect and ±100 for the full control effect). In a few lines:
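ER-alpha-UAS-bla GripTite HEK 293 cells in 2% charcoal/dextran-treated FBS medium; compounds titrated (1:2, duplicate), then stimulated with 0.5 nM 17-beta-estradiol for 18 h at 37C. CCF4 beta-lactamase fluorescence; Hill-fit IC50 and efficacy.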

Assay [4] shares this target. As to the kind of experiment: qHTS assay for small molecule agonists of estrogen receptor alpha signaling (AID 588514).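 Note: 0% = vehicle only and 100% = reference agonist; nearly all actives have a fitted effect of over 70% in size.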 In a few lines: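 ER-alpha-UAS-bla GripTite HEK293 cells, 5000/well in 2% charcoal/dextran-stripped FBS medium, treated with compound titrations 18 h at 37 C. CCF4 beta-lactamase read by fluorescence after 2 h RT; normalised to 20 nM 17-beta-estradiol (100%) and DMSO (0%), Hill fit for EC50 and efficacy.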

The target in assay [5] is Glucocorticoid receptor (Homo sapiens) (UniProt P04150). As to the kind of experiment: qHTS assay for small molecule agonists of glucocorticoid receptor signaling (AID 588532; active = well fitted curve in the direction sought with a large enough effect in the signal ratio, with a control signal flat; the % refers to the signal ratio;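 note: 100% = dexamethasone at 0.1 µM and 0% = DMSO only wells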). The conditions noted are these: HeLa MMTV-bla, beta-lactamase ratio, agonist, 18 h; stronger effect = higher value; percent of dexamethasone control, DMSO zero. In a few lines:
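Stimulation of a glucocorticoid response element-driven beta-lactamase gene was measured in HeLa cells. Responses were scaled between DMSO basal and 0.1 uM dexamethasone, then fitted for half-maximal stimulation.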

Assay [6] has the same target. Put plainly: qHTS assay for small molecule antagonists of glucocorticoid receptor signaling (AID 588533; active = well fitted inhibition curve with a large enough effect in the signal ratio, with a control signal flat, not every such curve was filed as active; the % refers to the signal ratio;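 note: cells stimulated with 2 nM dexamethasone as agonist; % is set by controls: 0 for no effect and ±100 for the full control effect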). In a few lines: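 Antagonist-mode qHTS: compound titrations added to GRE-bla HeLa cells, then dexamethasone 2 nM final; 18 h, 37 C. CCF4 FRET fluorescence normalized to dexamethasone and DMSO; IC50 from Hill fit.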
For assay [7], the target named is Peroxisome proliferator-activated receptor gamma (Homo sapiens) (UniProt P37231). As to the kind of experiment: qHTS assay for small molecule agonists of peroxisome proliferator-activated receptor gamma signaling (AID 588536; active = well fitted curve in the direction sought with a large enough effect in the signal ratio, with a control signal flat, not every such curve was filed as active; the % refers to the signal ratio;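 note: 0% = DMSO basal wells and 100% = rosiglitazone at 2 µM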). In a few lines:
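HEK293 UAS-bla reporter line, 1% charcoal/dextran FBS; titration, 16 h, 37 C; CCF4 loading 2 h RT; fluorescence 460/530 nm. Normalized to rosiglitazone 2 uM = 100%, DMSO = 0%.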

The target is the same in assay [8]. Put plainly: qHTS assay for small molecule antagonists of peroxisome proliferator-activated receptor gamma signaling (AID 588537; active = well fitted inhibition curve with a large enough effect in the signal ratio, with a control signal flat, not every such curve was filed as active; the % refers to the signal ratio;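 note: reporter cells co-stimulated with 50 nM rosiglitazone agonist during compound treatment; % of control where 0% means no effect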). In a few lines:
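We seeded GeneBLAzer HEK293 reporter cells at 3000 per well, allowed 6-6.5 h attachment at 37 C, then co-treated with test compound titrations and 50 nM rosiglitazone overnight (16 h). Inhibition was quantified from 460/530 nm emission ratios.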

Assay [9] has as its target Vitamin D3 receptor (Homo sapiens) (UniProt P11473). Put plainly: qHTS assay for small molecule antagonists of vitamin D receptor signaling (AID 588541).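 Note: receptor activated by calcitriol during compound treatment; series mostly up to about 77 µM; % is set by controls: 0 for no effect and ±100 for the full control effect.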 The gist of the method:
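VDR-UAS-bla HEK293T cells (2000/well, 2% charcoal-stripped FBS) were treated with titrated compounds plus 1-alpha,25-dihydroxyvitamin D3 (50 nM or 3 nM final) for 16 h at 37 C. CCF4 beta-lactamase fluorescence was read; Hill fits gave IC50.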

Assay [10] has the same target. As to the kind of experiment: qHTS assay for small molecule agonists of vitamin D receptor signaling (AID 588543).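 Note: 0% = DMSO basal and 100% = reference agonist control.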 In a few lines: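 VDR-UAS-bla HEK293T cells, 2000/well, 2% charcoal-stripped FBS; compound titration 16 h at 37 C; CCF4 beta-lactamase ratio read. Normalized to 50 nM 1-alpha,25-dihydroxyvitamin D3 (100%) and DMSO; Hill fit gives EC50, efficacy.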
Assay [11] has as its target Thyroid hormone receptor beta (Homo sapiens) (UniProt P10828). Put plainly: qHTS assay for small molecule agonists of thyroid hormone receptor beta signaling (AID 588545).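 Note: 0% = DMSO only and 100% = 10 nM T3.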 The gist of the method:
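Compounds were tested as agonists in TR-UAS-bla-GripTite HEK 293 cells. After 18 hrs at 37 C, CCF4 substrate was added and fluorescence read after 2 hrs at room temperature.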

A short description of assay [12]: qHTS assay for small molecule agonists of retinoid X receptor alpha signaling (AID 588544).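 For activation: 0% = DMSO basal wells and 100% = reference agonist.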 Conditions: HEK293T RXRa-UAS-bla, beta-lactamase reporter, 18 h; 530 nm emission.
The target in assay [13] is Retinoic acid receptor RXR-alpha (Homo sapiens) (UniProt P19793). Described as above.
Chain of Retinoic acid receptor RXR-alpha (Homo sapiens) (P19793 whole entry, looked up): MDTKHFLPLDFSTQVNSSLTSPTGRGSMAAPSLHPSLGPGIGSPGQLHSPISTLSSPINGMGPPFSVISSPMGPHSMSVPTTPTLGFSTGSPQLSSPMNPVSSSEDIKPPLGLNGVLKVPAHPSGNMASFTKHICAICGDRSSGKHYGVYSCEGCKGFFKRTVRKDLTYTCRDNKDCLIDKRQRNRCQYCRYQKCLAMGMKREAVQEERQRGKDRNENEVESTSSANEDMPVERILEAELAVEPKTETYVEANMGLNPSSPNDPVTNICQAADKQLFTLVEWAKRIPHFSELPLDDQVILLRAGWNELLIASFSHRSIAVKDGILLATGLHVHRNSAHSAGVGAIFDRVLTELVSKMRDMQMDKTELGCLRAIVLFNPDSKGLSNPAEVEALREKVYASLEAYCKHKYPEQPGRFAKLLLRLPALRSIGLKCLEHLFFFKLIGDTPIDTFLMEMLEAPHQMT
Assay [14] can be described thus: qHTS assay for small molecule antagonists of retinoid X receptor alpha signaling (AID 588546).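 Note: cells stimulated with 9-cis-retinoic acid as agonist; % is set by controls: 0 for no effect and ±100 for the full control effect.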 The conditions noted are these: HEK293T RXRa-UAS-bla, beta-lactamase ratio, antagonist mode; measured here: W530 green channel, cytotoxicity proxy. The gist of the method:
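Beta-lactamase reporter inhibition, read as CCF4 fluorescence ratio (ex 405, em 460/530 nm) after 2 h at RT. HEK293T UAS-bla cells, 2500/well, were stimulated with 9-cis-RA at 500 or 100 nM final alongside test compound for 18 h at 37 C.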

Assay [15] is described as follows: qHTS assay for small molecule antagonists of peroxisome proliferator-activated receptor delta signaling (AID 588535; active = well fitted inhibition curve with a large enough effect in the signal ratio, with a control signal flat, not every such curve was filed as active; the % refers to the signal ratio;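 for max response: cells co-treated with a PPAR-delta agonist as stimulator during compound exposure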). Conditions: HEK293T PPARd-UAS-bla, beta-lactamase FRET ratio, 18 h; 460 nm channel. In a few lines: (§1)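 Reporter: UAS-bla under PPAR-delta response element, HEK293T host. Medium: 2% charcoal/dextran FBS. Dosing: titration, 18 hrs, 37 C. Detection: CCF4, 2 hrs RT, 405 ex/460 and 530 em.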

For assay [16], the target named is Peroxisome proliferator-activated receptor delta (Homo sapiens) (UniProt Q03181). Described as above. The gist of the method: as §1
Chain of Peroxisome proliferator-activated receptor delta (Homo sapiens) (Q03181 whole entry, looked up): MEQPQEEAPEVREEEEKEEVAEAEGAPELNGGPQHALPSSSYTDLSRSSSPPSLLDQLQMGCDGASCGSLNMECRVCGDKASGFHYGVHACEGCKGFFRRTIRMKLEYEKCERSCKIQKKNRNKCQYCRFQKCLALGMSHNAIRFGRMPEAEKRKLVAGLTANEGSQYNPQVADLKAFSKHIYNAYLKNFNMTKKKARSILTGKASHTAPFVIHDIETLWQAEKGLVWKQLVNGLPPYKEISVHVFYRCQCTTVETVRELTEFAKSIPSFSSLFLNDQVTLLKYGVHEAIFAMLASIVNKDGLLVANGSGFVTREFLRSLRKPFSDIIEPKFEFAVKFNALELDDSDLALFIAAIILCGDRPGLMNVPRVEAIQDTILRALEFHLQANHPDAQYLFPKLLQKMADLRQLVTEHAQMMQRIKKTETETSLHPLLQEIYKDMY
Assay [17] addresses Androgen receptor (Homo sapiens) (UniProt P10275). Put plainly: qHTS assay for small molecule agonists of androgen receptor signaling (AID 588515; active = well fitted curve in the direction sought with a large enough effect in the signal ratio, with a control signal flat; the % refers to the signal ratio; note: potency is the fitted concentration of half-maximal effect). The conditions noted are these: AR-UAS-bla HEK293, beta-lactamase ratio, agonist 16 h; activation: stronger effect = higher value. The gist of the method:
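EC50 and efficacy came from Hill fits of titrations (up to 92 uM) normalized to 30 nM R1881 as 100% and DMSO as 0%. Compound exposure was 16 h at 37 C on AR-UAS-bla HEK293 cells, with a 405/460/530 nm CCF4 fluorescence read.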

Chain of Thyroid hormone receptor beta (Homo sapiens) (P10828 whole entry, looked up): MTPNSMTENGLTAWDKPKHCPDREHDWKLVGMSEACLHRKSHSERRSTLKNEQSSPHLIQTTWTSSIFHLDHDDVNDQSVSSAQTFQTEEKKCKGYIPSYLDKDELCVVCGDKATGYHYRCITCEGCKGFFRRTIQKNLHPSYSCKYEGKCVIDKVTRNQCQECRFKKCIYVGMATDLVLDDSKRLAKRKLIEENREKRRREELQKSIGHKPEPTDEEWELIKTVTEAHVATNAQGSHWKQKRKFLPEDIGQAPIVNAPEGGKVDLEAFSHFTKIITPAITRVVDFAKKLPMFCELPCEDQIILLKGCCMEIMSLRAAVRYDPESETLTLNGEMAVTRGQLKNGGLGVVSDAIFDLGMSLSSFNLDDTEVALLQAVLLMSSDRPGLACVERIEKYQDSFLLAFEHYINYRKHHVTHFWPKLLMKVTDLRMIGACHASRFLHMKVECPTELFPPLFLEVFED
Chain of Peroxisome proliferator-activated receptor gamma (Homo sapiens) (P37231 whole entry, looked up): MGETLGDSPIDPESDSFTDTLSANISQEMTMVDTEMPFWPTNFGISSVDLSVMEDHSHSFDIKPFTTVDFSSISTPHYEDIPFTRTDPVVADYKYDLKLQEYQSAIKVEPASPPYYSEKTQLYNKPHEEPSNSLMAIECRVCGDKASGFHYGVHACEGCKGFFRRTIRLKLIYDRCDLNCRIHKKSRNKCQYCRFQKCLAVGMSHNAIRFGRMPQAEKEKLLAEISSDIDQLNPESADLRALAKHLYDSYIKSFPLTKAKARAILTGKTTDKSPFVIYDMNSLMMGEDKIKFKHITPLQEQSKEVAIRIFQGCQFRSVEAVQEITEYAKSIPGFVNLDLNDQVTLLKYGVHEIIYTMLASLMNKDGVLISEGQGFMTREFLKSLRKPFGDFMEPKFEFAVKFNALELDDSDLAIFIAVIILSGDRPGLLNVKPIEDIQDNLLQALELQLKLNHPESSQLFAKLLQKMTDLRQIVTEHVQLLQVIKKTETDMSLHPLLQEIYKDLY
Chain of Vitamin D3 receptor (Homo sapiens) (P11473 whole entry, looked up): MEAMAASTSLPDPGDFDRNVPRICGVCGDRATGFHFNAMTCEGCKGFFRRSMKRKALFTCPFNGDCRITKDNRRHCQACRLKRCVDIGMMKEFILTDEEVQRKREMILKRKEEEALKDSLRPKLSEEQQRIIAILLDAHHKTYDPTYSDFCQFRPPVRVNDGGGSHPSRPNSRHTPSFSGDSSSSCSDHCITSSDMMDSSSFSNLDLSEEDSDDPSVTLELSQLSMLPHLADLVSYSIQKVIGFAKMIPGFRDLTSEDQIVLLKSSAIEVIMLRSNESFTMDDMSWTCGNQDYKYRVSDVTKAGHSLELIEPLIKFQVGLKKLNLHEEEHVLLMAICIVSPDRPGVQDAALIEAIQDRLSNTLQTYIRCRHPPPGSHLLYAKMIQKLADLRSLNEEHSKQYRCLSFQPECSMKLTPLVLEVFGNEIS
Chain of Estrogen receptor (Homo sapiens) (P03372 whole entry, looked up): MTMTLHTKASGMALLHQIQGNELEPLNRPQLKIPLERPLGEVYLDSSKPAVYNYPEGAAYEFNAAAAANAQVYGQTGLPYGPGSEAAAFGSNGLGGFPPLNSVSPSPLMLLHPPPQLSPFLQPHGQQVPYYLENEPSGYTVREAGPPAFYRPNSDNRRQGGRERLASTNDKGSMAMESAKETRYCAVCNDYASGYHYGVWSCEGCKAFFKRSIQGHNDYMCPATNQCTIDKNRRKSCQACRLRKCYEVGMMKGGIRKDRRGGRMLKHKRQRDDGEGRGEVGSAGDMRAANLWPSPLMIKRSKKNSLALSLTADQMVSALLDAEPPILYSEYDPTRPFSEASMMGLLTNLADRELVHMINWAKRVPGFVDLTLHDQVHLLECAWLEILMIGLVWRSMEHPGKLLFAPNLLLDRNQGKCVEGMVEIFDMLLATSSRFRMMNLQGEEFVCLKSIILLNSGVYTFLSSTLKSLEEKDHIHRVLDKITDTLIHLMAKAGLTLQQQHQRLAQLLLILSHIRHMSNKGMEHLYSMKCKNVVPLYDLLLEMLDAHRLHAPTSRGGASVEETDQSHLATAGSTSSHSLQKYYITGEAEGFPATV
Chain of Glucocorticoid receptor (Homo sapiens) (P04150 whole entry, looked up): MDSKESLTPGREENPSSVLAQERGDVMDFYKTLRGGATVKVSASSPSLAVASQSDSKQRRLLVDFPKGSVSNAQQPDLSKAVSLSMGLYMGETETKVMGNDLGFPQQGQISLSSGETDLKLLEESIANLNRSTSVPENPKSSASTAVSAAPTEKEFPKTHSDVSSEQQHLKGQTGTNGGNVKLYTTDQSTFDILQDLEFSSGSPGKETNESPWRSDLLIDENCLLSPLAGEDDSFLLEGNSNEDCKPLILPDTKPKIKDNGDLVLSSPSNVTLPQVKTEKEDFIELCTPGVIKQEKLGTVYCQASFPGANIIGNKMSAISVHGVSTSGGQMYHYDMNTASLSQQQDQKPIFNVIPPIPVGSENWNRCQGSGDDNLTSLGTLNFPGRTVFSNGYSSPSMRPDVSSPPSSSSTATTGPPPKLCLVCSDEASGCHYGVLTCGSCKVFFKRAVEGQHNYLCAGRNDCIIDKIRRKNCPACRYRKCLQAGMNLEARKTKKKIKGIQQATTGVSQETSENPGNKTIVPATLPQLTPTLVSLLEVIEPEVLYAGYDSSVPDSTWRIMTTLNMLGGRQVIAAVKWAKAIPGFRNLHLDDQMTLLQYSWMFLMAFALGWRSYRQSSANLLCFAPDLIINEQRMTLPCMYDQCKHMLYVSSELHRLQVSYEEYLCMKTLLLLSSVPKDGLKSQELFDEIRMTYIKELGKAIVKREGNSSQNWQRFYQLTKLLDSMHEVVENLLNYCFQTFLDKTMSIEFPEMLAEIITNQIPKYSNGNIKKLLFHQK
Chain of DNA dC->dU-editing enzyme APOBEC-3G (Homo sapiens) (Q9HC16 whole entry, looked up): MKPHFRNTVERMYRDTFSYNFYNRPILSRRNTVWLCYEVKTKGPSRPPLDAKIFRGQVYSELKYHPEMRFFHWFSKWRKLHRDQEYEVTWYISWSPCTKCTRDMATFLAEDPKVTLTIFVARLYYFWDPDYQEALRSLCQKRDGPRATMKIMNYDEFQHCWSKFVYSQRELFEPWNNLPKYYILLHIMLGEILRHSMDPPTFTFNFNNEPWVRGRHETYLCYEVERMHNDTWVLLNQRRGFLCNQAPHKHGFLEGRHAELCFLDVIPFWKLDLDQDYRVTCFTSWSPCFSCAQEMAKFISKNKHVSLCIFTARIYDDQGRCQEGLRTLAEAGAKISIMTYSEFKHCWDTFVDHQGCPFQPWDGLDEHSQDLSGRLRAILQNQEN
Chain of Androgen receptor (Homo sapiens) (P10275 whole entry, looked up): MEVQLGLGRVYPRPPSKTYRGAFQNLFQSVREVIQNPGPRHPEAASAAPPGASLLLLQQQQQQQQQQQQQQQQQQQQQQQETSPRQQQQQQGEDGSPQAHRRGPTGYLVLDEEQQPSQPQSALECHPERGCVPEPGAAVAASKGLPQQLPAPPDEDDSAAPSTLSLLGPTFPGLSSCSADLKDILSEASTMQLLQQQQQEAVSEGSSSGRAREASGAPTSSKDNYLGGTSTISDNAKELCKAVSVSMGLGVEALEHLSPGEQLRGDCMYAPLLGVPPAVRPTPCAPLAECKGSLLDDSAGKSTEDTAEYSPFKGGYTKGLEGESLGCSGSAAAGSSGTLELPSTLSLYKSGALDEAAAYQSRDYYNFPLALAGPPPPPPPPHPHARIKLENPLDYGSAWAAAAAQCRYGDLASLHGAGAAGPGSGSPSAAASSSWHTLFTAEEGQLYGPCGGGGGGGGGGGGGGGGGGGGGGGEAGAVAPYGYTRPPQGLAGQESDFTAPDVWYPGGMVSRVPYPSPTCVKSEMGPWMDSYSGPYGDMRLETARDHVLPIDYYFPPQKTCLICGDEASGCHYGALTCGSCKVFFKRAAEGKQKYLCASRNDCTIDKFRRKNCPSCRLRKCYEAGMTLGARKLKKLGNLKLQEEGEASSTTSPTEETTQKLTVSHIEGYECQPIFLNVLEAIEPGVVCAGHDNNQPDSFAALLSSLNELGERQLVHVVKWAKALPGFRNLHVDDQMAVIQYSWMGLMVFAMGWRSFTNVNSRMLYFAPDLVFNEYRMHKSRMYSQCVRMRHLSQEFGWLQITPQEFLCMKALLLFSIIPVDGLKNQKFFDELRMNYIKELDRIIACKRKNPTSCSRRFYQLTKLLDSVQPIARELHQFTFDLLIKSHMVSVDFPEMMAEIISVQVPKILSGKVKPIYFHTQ

Turning to `CN1CCN(CCCN2c3ccccc3Sc3ccc(C(F)(F)F)cc32)CC1`, in assay [1], the Potency was 28.2 µM (active).

Consider `CCOC(=O)N1CCC(=C2c3ccc(Cl)cc3CCc3cccnc32)CC1`, for which, in assay [1], the Potency entry was “inactive”. In [2], the call was inactive.

Take `C1COC(NC(C2CC2)C2CC2)=N1`: the Potency result in assay [1] is “inactive”. For the same compound, the compound was classed as inactive in assay [2].

In the case of `CCCC(CCC)C(=O)O`, the Potency entry in [1], in [3] and in assay [6] was “inactive” throughout. Moreover, the compound was classed as inactive in assay [4], in [7], in assay [8], in assay [9], in assay [10] and in assay [11]. Also, the activation in assay [5] is 0.686% (inactive) and -7.28% (inactive) and -7.7% (inactive).

On to `CNC[C@H](O)c1cccc(O)c1`, for which, in assay [1], the Potency entry is “inactive”. For the same compound, the call in assay [9], in [10], in assay [13] and in [11] was inactive. Moreover, the max response in [12] was -17.1%; in assay [14], 2.07%.

Regarding `NC[C@H](O)c1ccc(O)c(O)c1`, the Potency entry in [1] and in assay [6] was “inactive” in each case. Further, the activation in assay [5] is -3.45% (inactive). Besides, the max response in assay [15] was -17.3%; in assay [12], -17.2%; in assay [14], -24.3%. The compound was called inactive in assay [16], in assay [7], in assay [8], in assay [13] and in assay [11].

On to `C[C@]12CCC(=O)C=C1CC[C@@H]1[C@@H]2[C@@H](O)C[C@@]2(C)[C@H]1CC[C@]2(O)C(=O)CO`, for which the Potency entry in assay [1] and in assay [6] was “inactive” each time. Besides, the Potency in assay [17] was 0.0141 µM (active). Also, the results for the max response in assay [15] and in assay [14] were 46.7% and 7.22%, respectively. Also, the outcome in [16], in assay [7], in assay [8], in assay [10] and in assay [11] was inactive.

Consider `CCOC(=O)C1=C[C@]2(CC)CCCN3CCc4c(n1c1ccccc41)[C@@H]32`, for which the Potency entry in assay [1] was “inactive”.

In the case of `NC(=O)c1cnccn1`, the Potency entry in assay [1], in assay [3] and in assay [6] was “inactive” throughout. The compound was called inactive in [4], in assay [16], in assay [7], in assay [8], in [9] and in assay [10]. Moreover, in assay [13], the compound was classed as inactive. Besides, in [5], the activation was -2.74% (inactive) and -4.57% (inactive). The max response in [15] is 33.3%; in assay [12], -9.81%; in assay [14], -6.21%.
